G9a block – blocks human histone lysine methyltransferase G9a; G9a H3K9 monomethylation, AlphaScreen, 2 h; Q96KQ7; Potency, µM (doses to about 102 µM), without a hit: at the top dose activity, negative = inhibition, usual class: inhibitors; 350,000 tested, 8.8% active; also: % is scaled to controls: 0 for no effect and ±100 for the full control effect; nearly all actives have a fitted effect of over 75% in size
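AlphaScreen read-out: biotin-H3K9 peptide (500 nM) methylation by 20 nM enzyme with 20 uM SAM, 2 h at room temperature after 15 min compound preincubation; anti-monomethyl H3K9 antibody plus donor/acceptor beads, 10 min dark.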
HP1b binding inh – inhibitors of HP1-beta chromodomain binding to methylated histone tails | P83916 | 390,000 tested, 0.56% active | AlphaScreen HP1-beta / biotin-H3K9me3 peptide binding | Potency, µM (highest dose often 114 µM), without a hit: top-dose activity change, negative = inhibition, most hits filed as inhibitors; also: nearly all actives have a fitted effect of over 70% in size
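HP1-beta protein (50 nM final) preincubated 30 min at room temperature with biotinylated H3(1-18)K9me3 peptide (50 nM) in PBS pH 7.4, 0.01% Tween-20, then compound added for 30 min. AlphaScreen streptavidin donor/nickel chelate acceptor beads (10 ug/mL final), 30 min dark, luminescence read.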
JMJD2A Tudor – inhibitors of human JMJD2A Tudor domain | O75164 | 390,000 tested, 4.4% active | AID 504339 | AlphaScreen JMJD2A-Tudor / H3K4me3 peptide binding | Potency, µM (titrated, usually from 114 µM), for inactives: top-dose activity change, negative = inhibition, actives largely listed as inhibitors; also: % is scaled to controls: 0 for no effect and ±100 for the full control effect; nearly all actives have a fitted effect of over 50% in size
Target sequence (O75164 whole entry, looked up, the tested form may be a part): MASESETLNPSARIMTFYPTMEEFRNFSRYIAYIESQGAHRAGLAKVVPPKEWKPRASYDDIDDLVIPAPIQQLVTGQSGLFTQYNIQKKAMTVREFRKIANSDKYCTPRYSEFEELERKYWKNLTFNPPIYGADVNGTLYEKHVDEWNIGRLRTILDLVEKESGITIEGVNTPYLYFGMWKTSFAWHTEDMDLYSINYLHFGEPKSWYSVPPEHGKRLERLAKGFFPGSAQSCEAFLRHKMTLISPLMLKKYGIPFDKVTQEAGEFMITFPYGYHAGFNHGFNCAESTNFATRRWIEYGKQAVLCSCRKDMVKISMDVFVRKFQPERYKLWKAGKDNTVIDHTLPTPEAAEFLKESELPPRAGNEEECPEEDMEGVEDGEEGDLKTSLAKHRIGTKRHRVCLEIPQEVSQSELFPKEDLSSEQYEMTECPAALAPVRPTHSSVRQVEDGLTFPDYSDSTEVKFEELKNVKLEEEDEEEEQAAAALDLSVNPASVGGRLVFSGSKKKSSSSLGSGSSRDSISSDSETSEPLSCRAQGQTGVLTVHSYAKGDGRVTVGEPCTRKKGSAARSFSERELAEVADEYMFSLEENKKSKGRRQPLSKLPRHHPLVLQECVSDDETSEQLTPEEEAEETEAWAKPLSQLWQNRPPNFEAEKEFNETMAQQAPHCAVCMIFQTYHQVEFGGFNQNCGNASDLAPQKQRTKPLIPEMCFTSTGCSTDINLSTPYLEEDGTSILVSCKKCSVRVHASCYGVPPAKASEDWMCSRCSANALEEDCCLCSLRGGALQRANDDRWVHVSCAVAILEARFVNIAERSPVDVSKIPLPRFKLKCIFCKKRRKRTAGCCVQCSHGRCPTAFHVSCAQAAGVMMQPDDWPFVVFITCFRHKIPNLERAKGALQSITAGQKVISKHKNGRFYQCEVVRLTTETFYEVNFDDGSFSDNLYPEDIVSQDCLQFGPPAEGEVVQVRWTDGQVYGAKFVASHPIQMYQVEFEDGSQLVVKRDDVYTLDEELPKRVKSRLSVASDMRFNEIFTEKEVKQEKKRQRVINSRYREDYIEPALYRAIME
L3MBTL1 block – blocks human L3MBTL1. 230,000 tested, 0.66% active. AlphaScreen L3MBTL1–H3K9me1 peptide binding. Q9Y468. Potency, µM (highest dose often 57.1 µM), without a hit: top-dose activity, negative = inhibition, hits mostly inhibitors; also: % is scaled to controls: 0 for no effect and ±100 for the full control effect; nearly all actives have a fitted effect of over 60% in size
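Displacement of a biotinylated histone H3(1-15) peptide monomethylated at Lys9 (75 nM) from L3MBTL1 (50 nM) was measured by AlphaScreen after a 30 min room-temperature compound incubation; cefsulodin titration served as intraplate control.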
BAZ2B inh – blocks human BAZ2B; AlphaScreen BAZ2B-H3K14Ac peptide displacement; Potency, µM (doses to about 114 µM), without a hit: top-dose activity change, negative = inhibition, actives largely listed as inhibitors; 360,000 tested, 4.4% active; AID 504333; also: % is scaled to controls: 0 for no effect and ±100 for the full control effect; nearly all actives have a fitted effect of over 60% in size
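Multi-concentration screen (max 110 uM) measuring displacement of acetylated histone H3 peptide from BAZ2B by AlphaScreen, using 50 nM protein, 50 nM peptide and 10 ug/mL streptavidin donor plus Ni-chelate acceptor beads.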
* marks the source's active call; other numbers are inactive results; ? = inconclusive; . = not tested or not shown; ! = a repeat was not active; [ ] = remark or other dose. Rows were chosen to be rich in hits. Some 11% of all compounds tested hit in one or more screens of this group. Calls follow the shape of the dose curve; as a rule, active = well fitted inhibition curve with a large enough effect; inconclusive = small, poorly fitted or top-dose-only effect; inactive = no such curve, though single readings can be large or run the other way. Potency is read from the fitted curve at half-maximal effect.

SMILES	G9a block	HP1b binding inh	JMJD2A Tudor	L3MBTL1 block	BAZ2B inh
COc1ccc(C(c2c(O)c3ccccc3oc2=O)c2c(C)n(C)n(-c3ccccc3)c2=O)cc1 (stereo not given)	-5%[59 µM]	10%	-23%	3%	-1%
CC1=CC(=O)C2=C(C)C[C@@H](O)[C@@H]3[C@@H](OC(=O)[C@H]3C)[C@H]12	23%[21.5 µM]	.	.	.	.
O=C1NC(=O)C(=Cc2ccc3c(c2)OCO3)C(=O)N1	50µM*	.	.	2%	-14%
O=C(CN1CCOCC1)c1ccc2cc[nH]c2c1	32µM*	28%	-30%	10%	4%
C[C@@H]1O[C@@H](O[C@H]2C[C@@H](O)[C@]3(CO)[C@H]4[C@H](O)C[C@]5(C)[C@@H]([C@@H]6COC(=O)C6)CC[C@]5(O)[C@@H]4CC[C@]3(O)C2)[C@H](O)[C@H](O)[C@H]1O	23%[12.7 µM]	.	.	.	.
C=CCN(CC#CCOc1ccccc1OC)CC=C	18µM*	.	.	6%[11.4 µM]	50µM*
Nc1c2c(nc3sc4c(c13)CCCC4)CCCCC2	?	-33%	79µM*	3%	-8%
O=[N+]([O-])c1ccc(Nc2ccccc2)cc1	14%[59 µM]	53%	-3%	50%	13%
Cc1ccc(CN(Cc2ccccc2)C(=S)NCC(=O)N2CCC3(CC2)OCCO3)o1	50µM*	-13%	-35%	-15%	?
Cc1ccc(C)c(N2CCN(c3ncnc4onc(C)c34)CC2)c1	-9%[59 µM]	53%	-6%	.	17%[57.1 µM]
CN(C)CCO	23%[59 µM]	.	.	.	.
CCN(CC)c1ccc(C=C2C(=O)NC(=S)NC2=O)cc1	7.9µM*	?	45µM*	-12%	50µM*
O=C1CC=C2C3CC4N(CCC45c4cc(O)c(O)cc4N1C25)CC3=CCBr (stereo not given)	.	?	3.5µM*	.	.
Cc1cccc(N2C(=O)NC(=O)C3(Cc4cc(C)ccc4N(C)C3)C2=O)c1 (stereo not given)	10µM*	63%	-4%[11.4 µM]	2%	-21%
CN1CCN(c2cccc3c2C(=O)c2ccccc2C3=O)CC1	?	-13%	?	-19%	?
CNCC(O)c1cccc(OC(=O)c2ccccc2C)c1 (stereo not given)	56µM*	54%	26%[11.4 µM]	-2%	-1%
C[C@]12CC[C@H]3[C@@H](CCC4=CC(=O)CC[C@@H]43)[C@@H]1CC[C@@H]2O	-16%[59 µM]	54%	-6%	1%	.
CC1=Nc2ccccc2/C1=C/c1c(O)[nH]c(=O)[nH]c1=O	79µM*	8%	-14%	3%	?
O=C(Nc1ccc(Cl)c(C(F)(F)F)c1)NC1CC2CCCC(C1)N2Cc1ccccc1 (stereo not given)	-8%[59 µM]	43%	-8%	.	-26%
CCCN1CCc2cccc3c2[C@H]1Cc1ccc(O)c(O)c1-3	1.7µM*	16µM*	22µM*	.	.
O=C1CC(c2ccccc2)CC(O)=C1C=NCCN1CCN(C(=O)Cc2ccccc2)CC1 (stereo not given)	79µM*	44%	-11%	.	10%
Cc1ccccc1-c1nn2c(=O)cc(CN3CCN(C(=O)COc4ccccc4Cl)CC3)nc2s1	5%[59 µM]	3%[57 µM]	-24%	.	-7%
CC(N)Cc1ccccc1Sc1ccc(O)cc1 (stereo not given)	35µM*	.	.	3%	-5%[57.1 µM]
COc1ccccc1NC(=O)c1cc[n+](C)cc1	35µM*	16%	-4%	3%	?
CC(=O)O[C@H]1C[C@H](O[C@H]2[C@@H](O)CC(O[C@H]3[C@@H](O)C[C@H](O[C@H]4CC[C@@]5(C)[C@H](CC[C@@H]6[C@@H]5CC[C@]5(C)[C@@H](C7=CC(=O)OC7)CC[C@]65O)C4)O[C@@H]3C)O[C@@H]2C)O[C@H](C)[C@H]1O[C@@H]1O[C@H](CO)[C@@H](O)[C@H](O)[C@H]1O (stereo not given in full)	-6%[12.7 µM]	.	.	.	.
SMILES	G9a block	HP1b binding inh	JMJD2A Tudor	L3MBTL1 block	BAZ2B inh
O=C1NC(=O)C(Sc2ccccc2[N+](=O)[O-])C(=O)N1	2.8µM*	?	28µM*	.	50µM*
Cn1c(O)c(C=NC2CCN(Cc3ccccc3)CC2)c(=O)n(C)c1=O	19%[59 µM]	22%	7%	5%	-6%
COc1ccc(N2CCN(C(=O)C3CCCN(S(=O)(=O)c4ccc5c(c4)CCCN5C(C)=O)C3)CC2)cc1 (stereo not given)	?	5%[57 µM]	?	.	?
CC(C)CN1CCC2(CC1)CCN(S(C)(=O)=O)CC2	7%[12.7 µM]	.	.	.	.
C[C@]12CCC3C(CC[C@]4(O)CC(O)CC[C@@]34C=O)[C@]1(O)CCC2C1=CC(=O)OC1 (stereo not given in full)	-34%[2.33 µM]	.	.	.	.
Cc1ccc(C(C)C)c(OCC(=O)N2CCN(CCc3ccncc3)CC2)c1	-7%[59 µM]	15%	-23%	.	-26%
CCN1CCN(c2ccc([N+](=O)[O-])cc2C=C2C(=O)NC(=O)NC2=O)CC1	?	?	-11%	3%	1%
COc1ccc(CCNCc2c(OC)ccc3ccccc23)cc1	14µM*	?	22µM*	.	35µM*
COC(=O)c1ccc(Cl)c(NC(=O)CN2CCN(Cc3ccccc3)CC2)c1	11µM*	27%	-9%	30%[11.4 µM]	4%
NC(CP(=O)(O)O)C(=O)O (stereo not given)	27µM*!	.	.	.	.
CCCC/C(C)=C/[C@@H](NP(=O)(c1ccccc1)c1ccccc1)c1ccccc1	32µM*	22%	-19%	-14%	-37%
Oc1cc2c(cc1O)[C@H]1c3ccccc3CNC1CC2 (stereo not given in full)	0.5µM*	.	.	.	.
CC(=O)c1ccc2c(c1)C1C(Cl)C(Sc3ccccc3[N+](=O)[O-])CC1C(c1ccccc1[N+](=O)[O-])N2 (stereo not given)	?	-3%	-30%	-26%	-35%
O=C1Nc2ccccc2C1Cc1nc2ccccc2c(=O)n1-c1ccccc1 (stereo not given)	-35%	0%	-20%[11.4 µM]	.	79µM*
CC(=O)C1CCC2C3CCC4=CC(=O)CC[C@@]4(C)C3CC[C@]12C (stereo not given in full)	-21%[2.33 µM]	.	.	.	.
O=C1C2CCCN2C(c2cccnc2)N1c1cccc(Cl)c1 (stereo not given)	-1%	25%	-1%	.	6%
COc1ccc(CCNCc2sccc2C)cc1OC	10%	37%	-2%	2%	-16%
Clc1ccc(C(c2ccc(Cl)cc2)n2cc[n+](CC(OCc3ccc(Cl)cc3Cl)c3ccc(Cl)cc3Cl)c2)cc1 (stereo not given)	18µM*!	0%	50µM*	5%	-38%
O=S(=O)(c1ccccc1)N1CCCCC1c1cccnc1 (stereo not given)	4%[12.7 µM]	8%	-10%	-1%	-24%
CCOc1cc2c(cc1OCC)-n1cccc1C(c1ccc(OC)c(OC)c1)NC2 (stereo not given)	-47%	2%	?	.	?
O=C(/C=C/c1ccc2c(c1)OCO2)c1c(O)n(CCC2=CCCCC2)c(=O)[nH]c1=O	11µM*	14%	-11%	0%	9%
COCCN1C(=O)NC(=O)/C(=C\c2ccc(Br)cc2)C1=O	45µM*	11%	?	16%	-5%
COc1cc(OC)c(OC)cc1CNCCc1ccc2c(c1)OCO2	28µM*	-25%	32µM*	0%	?
COc1ccc2o/c(=N\O)c(C(=O)Nc3ccc(C)cc3)cc2c1	50µM*	22%	-22%	-2%	-4%
Cc1cc(/C=C2\C(=O)NC(=O)N(c3ccc(F)cc3)C2=O)c(C)n1-c1ccc(C(=O)O)cc1	.	11%	-21%	?	?
C/C(CC(c1ccccc1)c1c(O)c2ccccc2oc1=O)=N\Nc1ccc([N+](=O)[O-])cc1[N+](=O)[O-] (stereo not given)	14µM*	?	35µM*	.	35µM*
